Laboratory results: PubChem BioAssay AID1159580 (chemical genetic matrix, 2015)
Hit rate of the full screen: of about 5,500 compounds, about 2,000 (36%) were called active. Inconclusive results (about 18%) are left out. Rule as the data show it: active = normalized growth mostly below about 0.91 (no sharp cut-off); inconclusive = no clear call, values can overlap the other calls; inactive = mostly above about 0.92. Some of the results follow.

Assay: chemical genetic growth profiling, strain panel (AID 1159580);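 also: tested at 20 µM; growth read once vehicle control cultures reached saturation at 30 °C; 1 = growth at the plate median or of vehicle wells; lower values mean less growth of the strain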
Settings: growth OD
[1] = S. cerevisiae deletion strains, locus YAL013W, strain DEP1, stronger effect = lower value
[2] = S. cerevisiae deletion strains, locus YGR078C, strain PAC10, stronger effect = lower value
[3] = S. cerevisiae deletion strains, locus YMR263W, strain SAP30, stronger effect = lower value
[4] = S. cerevisiae deletion strains, locus YNL128W, strain TEP1, stronger effect = lower value
[5] = S. cerevisiae deletion strains, locus YNL322C, strain KRE1, stronger effect = lower value
[6] = S. cerevisiae deletion strains, locus YPL055C, strain LGE1, stronger effect = lower value
[7] = S. cerevisiae deletion strains, locus YAL040C, strain CLN3, stronger effect = lower value
[8] = S. cerevisiae deletion strains, locus YER002W, strain NOP16, stronger effect = lower value
[9] = S. cerevisiae deletion strains, locus YNL175C, strain NOP13, stronger effect = lower value
[10] = S. cerevisiae deletion strains, locus YNL197C, strain WHI3, stronger effect = lower value
[11] = S. cerevisiae deletion strains, locus YNL224C, strain SQS1, stronger effect = lower value
[12] = S. cerevisiae deletion strains, locus YOR083W, strain WHI5 (second series), stronger effect = lower value

Measured: normalized growth

Cn1nccc1NS(=O)(=O)c1ccc(C(C)(C)C)cc1
inactive: [1] 0.982 | S. cerevisiae deletion strains, locus YBR229C, strain ROT2, stronger effect = lower value 0.97 | S. cerevisiae deletion strains, locus YCL061C, strain MRC1, stronger effect = lower value 0.982 | S. cerevisiae deletion strains, locus YDL101C, strain DUN1, stronger effect = lower value 0.983 | S. cerevisiae deletion strains, locus YDR150W, strain NUM1, stronger effect = lower value 0.992 | S. cerevisiae deletion strains, locus YEL061C, strain CIN8, stronger effect = lower value 0.984 | [2] 0.985 | S. cerevisiae deletion strains, locus YGR229C, strain SMI1, stronger effect = lower value 0.981 | S. cerevisiae deletion strains, locus YHR030C, strain SLT2, stronger effect = lower value 0.948 | S. cerevisiae deletion strains, locus YHR087W, strain rtc3, stronger effect = lower value 0.973 | S. cerevisiae deletion strains, locus YJR043C, strain POL32, stronger effect = lower value 0.978 | S. cerevisiae deletion strains, locus YJR075W, strain HOC1, stronger effect = lower value 0.987 | S. cerevisiae deletion strains, locus YKL190W, strain CNB1, stronger effect = lower value 0.96 | S. cerevisiae deletion strains, locus YLR039C, strain RIC1, stronger effect = lower value 0.92 | S. cerevisiae deletion strains, locus YLR058C, strain SHM2 (second series), stronger effect = lower value 0.975 | S. cerevisiae deletion strains, locus YLR085C, strain ARP6, stronger effect = lower value 1.08 | S. cerevisiae deletion strains, locus YLR262C, strain YPT6, stronger effect = lower value 0.82 | S. cerevisiae deletion strains, locus YML094W, strain GIM5, stronger effect = lower value 1.03 | S. cerevisiae deletion strains, locus YMR219W, strain ESC1, stronger effect = lower value 0.985 | [3] 0.979 | [4] 0.968 | S. cerevisiae deletion strains, locus YNL153C, strain GIM3, stronger effect = lower value 0.989 | S. cerevisiae deletion strains, locus YNL298W, strain CLA4 (second series), stronger effect = lower value 0.948 | [5] 0.98 | S. cerevisiae deletion strains, locus YNR030W, strain Alg12, stronger effect = lower value 1 | [6] 1.03 | S. cerevisiae deletion strains, locus YPL241C, strain CIN2, stronger effect = lower value 1.01 | S. cerevisiae deletion strains, locus YPR135W, strain CTF4, stronger effect = lower value 0.929 | S. cerevisiae strains, strain wild type, stronger effect = lower value 0.959

CC(C)(C)c1ccc(S(=O)(=O)/C=C/C#N)cc1
active: [1] 0.234 | [7] 0.0822 | [8] 0.139 | [2] 0.0608 | [4] 0.0795 | [9] 0.227 | [10] 0.0935 | [11] 0.255 | [12] 0.0681
inactive: [5] 1.01

OC[C@H]1O[C@@H](n2cnc3c(NC4CCCCC4)ncnc32)[C@H](O)[C@@H]1O
inactive: [7] 1.04 | S. cerevisiae deletion strains, locus YCL061C, strain MRC1 (second series), stronger effect = lower value 1.01 | S. cerevisiae deletion strains, locus YDR363W, strain ESC2, stronger effect = lower value 0.994 | [8] 1.01 | [2] 1.05 | [3] 1.01 | S. cerevisiae deletion strains, locus YMR307W, strain GAS1, stronger effect = lower value 1.01 | [9] 1.01 | [10] 1.01 | [11] 1 | [5] 1.02 | [12] 0.984 | [6] 0.995
